From PubChem BioAssay (NCI)
The panel holds about 83,000 compounds, 20% with a hit somewhere; the sample as a whole holds those more often.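 48-hour exposure, single concentration, 96-well plates; percent growth endpoint where 0 means no net growth. Active: below 10.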 Activity calls are given as the source filed them.

What follows are compounds tested on MDA-MB-468 breast (assay: NCI-60 one-dose screen, 48 h (100 = growth as untreated, 0 = no growth, -100 = all killed)). Conditions: 10 µM unless noted.

Structure (SMILES) | growth
O=C(/C=C/c1ccc2c(c1)OCO2)c1c(O)c2ccccc2oc1=O | 133% (inactive)
Cc1ccc(C(C(N)=O)C(C(N)=O)c2ccccc2)cc1 (stereo unspecified) | 105% (inactive)
CCCCCC(CCC)COC(=O)c1ccc(OC)cc1 (stereo unspecified) | 104% (inactive)
CC/C=C\C[C@H](O)C/C=C1/C(=O)C=C[C@@H]1C/C=C\CCCCO | 16.5% (inactive)
COc1ccc(Cn2cc3c(c2-c2ccc(O)cc2)CCc2cnoc2-3)cc1 | -3.26% (active)
CCCS(=O)(=O)Nc1ccc(F)c(C(=O)c2c[nH]c3ncc(-c4ccc(Cl)cc4)cc23)c1F | 39.3% (inactive)
CC1=CCC2C1CC=C(C)C(CC[C@H]1[C@@](C)(O)CCC3OC(C)(C)[C@H](OC(=O)c4ccccc4)CC[C@@]31C)C2(C)C (stereo partly specified) | 64.8% (inactive)
Clc1ccc(/C=C/c2ccccn2)cc1 | 38.3% (inactive)
COc1ccc(/C(=C\c2cc(OC)c(OC)c(OC)c2)C(=O)N2CCN(c3ccccc3)CC2)cc1O | 96.8% (inactive)
CC(C)C1C2=C(NCCN1C(=O)Cc1ccccc1)C(C)(C)N(Cc1ccccc1)C2=O (stereo unspecified) | 95.5% (inactive)
Cc1cc2nc(C(Cl)Cl)nc(-c3ccco3)n2n1 | -34% (active)
CC(=O)Oc1ccc(C2=Cc3ccc(OC(C)=O)cc3OC2C)cc1 (stereo unspecified) | 56.5% (inactive)
COc1ccc(Sc2[nH]c(C=O)c3ccccc23)cc1 | 9.32% (active)
CCN1C(=O)N(CC)C2Nn3c(s/c(=C4\C(=O)N(C(C)C)c5ccccc54)c3=O)=NC21 (stereo unspecified) | 9.33% (active)
Cc1ccc(/C=N/Nc2nc(Nc3ccccc3)nc(-n3nc(C)cc3C)n2)cc1 | 60.9% (inactive)
CCN1CCN(CCNc2nccc(-c3c(-c4cccc(OC)c4)nc4occn34)n2)S1(=O)=O | 100% (inactive)
CC(C)(C)n1cc(-c2ccnc(NCCNS(=O)(=O)c3ccc(C(F)(F)F)cc3)c2)c(-c2ccccc2)n1 | 89.1% (inactive)
CCOC(=O)C1OC2(CCCC2)OC1C(=O)OCC (stereo unspecified) | 100% (inactive)

Structure (SMILES) | growth
COc1cccc(/C=C/C(=O)c2ccc(NC(=O)COc3cccc4cccnc34)cc2)c1 | 90.9% (inactive)
C1Cc2onc(-c3noc4c3CCC4)c2C1 | 110% (inactive)
CC(=O)O[C@H]1[C@H](CC#CC#CC[C@@H]2C[C@]3(C)[C@H]4CC=C5[C@H]6[C@@H](C)[C@H](C)CC[C@]6(C(=O)NCCN(CCN)CCN)CC[C@@]5(C)[C@]4(C)CC[C@H]3C(C)(C)[C@H]2OC(C)=O)C[C@]2(C)[C@H]3CC=C4[C@H]5[C@@H](C)[C@H](C)CC[C@]5(C(=O)NCCN(CCN)CCN)CC[C@@]4(C)[C@]3(C)CC[C@H]2C1(C)C | 1.36% (active)
COc1ccc(NC(=O)c2sc3nc(C)c(C(=O)CCc4cccc(OC)c4)cc3c2N)cc1 | 29.6% (inactive)
CCN(CC)c1nc(SCC(=O)Nc2nc3ccc(C)cc3s2)nc(-c2ccccc2)c1C#N | 86.7% (inactive)
Cc1cc(=O)n2nnc3c4ccccc4ccc3n12 | 15.5% (inactive)
O=C(CNc1nc(-c2ccc(Cl)cc2)cs1)Nc1ccc(-c2nc3ccccc3s2)cc1 | -39.5% (active)
O=C(Nc1ncc(Cc2cccc(C(F)(F)F)c2)s1)C1COc2ccccc2O1 (stereo unspecified) | 77.4% (inactive)
O=C(OCc1ccccc1)n1nnc2ccccc21 | 107% (inactive)
COc1cc2c3c(c1)nc(C)n3CCC2 | 99.6% (inactive)
Cc1ccc(Cc2c(C=O)nc(N)[nH]c2=O)c2ccccc12 | 106% (inactive)
COc1cc(/C=C\C(=O)O)ccc1OCc1ccccc1 | 92.5% (inactive)
C1CCCCNCCC1 | 98.6% (inactive)
O=C(Nc1ccc(-n2cc(-c3ccncc3)c(-c3ccc(O)c(Cl)c3)n2)cc1)c1cc(C(F)(F)F)cc(C(F)(F)F)c1 | 64.9% (inactive)
C#Cc1nc(C(=O)NCCCCCCC(=O)NO)cs1 | -33.8% (active)
CCOC(=O)C1=C(C)NC(SCc2nnc(-c3ccc(Cl)cc3)o2)=NC1c1ccc(Cl)cc1Cl (stereo unspecified) | 88.4% (inactive)
O=C(CN1C(=O)/C(=C/c2ccc(Cl)cc2)SC1=S)NCCCN1CCOCC1 | 94.3% (inactive)
CCC1=C[C@@H]2CN(C1)Cc1c([nH]c3ccccc13)[C@@](C(=O)OC)(c1cc3c(cc1OC)N(C=O)[C@H]1[C@@](O)(C(=O)OC)[C@H](OC(C)=O)[C@]4(CC)[C@@H]5C[C@@H]5CN5CC[C@]31[C@@H]54)C2 | 25.2% (inactive)
